Where “and” joins values, the source holds several entries; their conditions need not be identical. Identical values can stand only once. Results filed as inconclusive are left out. Calls of active or inactive are those of the source. The calls were made as follows: active = hit-call score of the fitted dose curve at least 0.9, where 1 is the maximum; inconclusive = response in the unintended direction; inactive = score below 0.9.
What was measured:
[1] = biological target: Cellular tumor antigen p53 (Homo sapiens) (UniProt P04637); test: TOX21_p53_BLA_p3_ratio: Tox21 HCT-116 p53 Agonism Beta-lactamase Assay, Ratio, Phase 3 (AID 2283596)
Sequence of Cellular tumor antigen p53 (Homo sapiens) (P04637 whole entry, looked up): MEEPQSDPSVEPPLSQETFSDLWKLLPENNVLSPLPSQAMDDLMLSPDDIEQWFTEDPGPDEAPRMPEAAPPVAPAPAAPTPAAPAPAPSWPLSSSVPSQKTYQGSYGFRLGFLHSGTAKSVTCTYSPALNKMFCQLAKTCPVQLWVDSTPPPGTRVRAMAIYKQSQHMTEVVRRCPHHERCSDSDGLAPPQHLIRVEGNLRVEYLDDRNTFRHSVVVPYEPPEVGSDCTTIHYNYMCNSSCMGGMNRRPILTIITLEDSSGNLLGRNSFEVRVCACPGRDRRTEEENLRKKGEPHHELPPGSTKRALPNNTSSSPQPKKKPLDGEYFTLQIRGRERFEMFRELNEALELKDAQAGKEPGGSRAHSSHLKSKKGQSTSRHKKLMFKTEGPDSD
How it was run: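 Cells were seeded at 4000/well, rested 5 h at 37C, then dosed with DMSO compound solutions (217-fold dilution) for 16 h. CCF4-AM substrate was loaded for 2 h at room temperature, and the 460/530 nm emission ratio was fitted for gain of signal versus DMSO.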

[2] = TOX21_p53_BLA_p4_viability: Viability Assessment in the Tox21 HCT-116 p53 Agonism Beta-lactamase Assay, Phase 4 (AID 2283597);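 also: hits lower the luminescence signal meaning cytotoxicity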
How it was run: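 ATP content by CellTiter-Glo luminescence, 30 min RT, read after the beta-lactamase ratio step. Cells: HCT116, 4000/well, compound added after 5 h, exposure 16 h at 37C. Signal loss = reduced viability.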

[3] = biological target: Cellular tumor antigen p53 (Homo sapiens) (UniProt P04637); test: TOX21_p53_BLA_p5_ratio: Tox21 HCT-116 p53 Agonism Beta-lactamase Assay, Ratio, Phase 5 (AID 2283599)
How it was run: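 HCT-116 cells carrying a p53-inducible beta-lactamase reporter were seeded at 4000 cells/well and dosed after 5 h with compound in DMSO (217-fold dilution). After 16 h at 37C, CCF4-AM substrate was added for 2 h, and the 460/530 nm emission ratio was scored as gain-of-signal versus DMSO.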

[4] = TOX21_p53_BLA_p5_viability: Viability Assessment in the Tox21 HCT-116 p53 Agonism Beta-lactamase Assay, Phase 5 (AID 2283600)
How it was run: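 ATP luminescence (CellTiter-Glo, 30 min, RT) served as the viability read-out, with loss of signal indicating cytotoxicity. Compounds in DMSO were pinned at a 217-fold dilution onto 4000 cells/well and incubated 16 h, 37C.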

[5] = biological target: Cellular tumor antigen p53 (Homo sapiens) (UniProt P04637); test: TOX21_p53_BLA_p4_ratio: Tox21 HCT-116 p53 Agonism Beta-lactamase Assay, Ratio, Phase 4 (AID 2283601)
How it was run: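 HCT116 cells carrying an inducible beta-lactamase reporter were plated at 4000 cells/well, rested 5 h, then exposed to compounds in DMSO (217-fold dilution) for 16 h at 37C. CCF4-AM substrate was loaded 2 h at room temperature; 460/530 nm emission ratio scored gain-of-signal versus DMSO.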

Measured: AC50

CCCCCCCC(=O)OCC(O)CO (centres undefined)
inactive: all assays above

CCCCCc1ccco1
inactive: all assays above

Cc1cc(C)nc(NS(=O)(=O)c2ccc(N)cc2)n1
inactive: all assays above

CCCC(=O)OC(C)(C)Cc1ccccc1
inactive: all assays above

O=C1OC(=O)c2c(Cl)c(Cl)c(Cl)c(Cl)c21
inactive: all assays above

CC1C2CC(CC2C2CCCC(O)C2)C1(C)C (centres undefined)
inactive: all assays above

CCCCC1(COC(=O)CCC(=O)O)C(=O)N(c2ccccc2)N(c2ccccc2)C1=O
inactive: all assays above

Clc1ccc(C(c2ccccc2Cl)C(Cl)Cl)cc1 (centres undefined)
active: [1] 55.9 µM and 37.2 µM | [2] 64.3 µM and 25.8 µM | [3] 83.4 µM and 42.3 µM | [4] 72.7 µM and 35.9 µM | [5] 82.4 µM and 36.6 µM

COC(=O)c1cccnc1
inactive: all assays above

C=CCCCCCCCCCC
inactive: all assays above

CCCC1O[C@@H]2C[C@H]3[C@@H]4CCC5=CC(=O)C=C[C@]5(C)[C@H]4[C@@H](O)C[C@]3(C)[C@]2(C(=O)CO)O1 (some centres undefined)
inactive: all assays above

CN(C)CCOC(C)(c1ccccc1)c1ccccn1 (centres undefined)
inactive: all assays above

O=[N+]([O-])c1ccc(O)cc1C(F)(F)F
active: [1] 42 µM | [3] 30.7 µM | [5] 45.6 µM
inactive: [2] | [4]

Cc1ncc([N+](=O)[O-])n1CCO
inactive: all assays above

CCC(Cl)C(Cl)C(Cl)CC(Cl)C(Cl)C(C)Cl (centres undefined)
inactive: all assays above

CS(C)=O
inactive: all assays above

CCCC(=O)c1ccccc1
not listed: [4]
inactive: all other assays above

Source: PubChem BioAssay (EPA / NIEHS)
